SW480 rereplic: inducers of DNA re-replication in SW480 colon cancer cells; AID 624297; SW480 DNA re-replication, Hoechst DNA content imaging, 48 h; 340,000 tested, 1.8% active; Potency, µM (titrated, usually from 46.1 µM), for the others: at the top dose re-replication activation, hits mostly activators; note: potency is the fitted concentration of half-maximal effect; % of control where 0% means no effect; nearly all actives have a fitted effect of over 55% in size
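Per well, 250 cells were exposed to pinned compound for 48 hr. Nuclear DNA was visualised with Hoechst (40 min, 37 C) and total object intensity recorded by fluorescence scanning.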
IL1B secr inh: inhibitors of inflammasome signaling (IL-1 beta secretion); THP-1 LPS/ATP IL-1B secretion, AlphaLISA, 16 h; hits give low values; activity change, % at 57.5 µM; 360,000 tested, 4.7% active; AID 743279; in the data active = activity change below about -50%; inconclusive = mostly about -30% to -49%; note: % is set by controls: 0 for no effect and ±100 for the full control effect
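THP-1 cells pretreated 1 hr with compounds (up to 57.5 uM final), then stimulated with LPS (250 ng/mL final) plus ATP (1.25 mM final); secreted IL-1B measured by AlphaLISA after 16 hr, decreased signal indicating inhibition.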
MCF10A rereplic: DNA re-replication induction in MCF 10a cells | AID 624296 | Potency, µM (top dose mostly 46.1 µM), without a hit: at the highest dose activity, positive = re-replication, actives largely listed as activators | MCF 10A DNA re-replication, Hoechst nuclear intensity, 48 h | 350,000 tested, 2.9% active; note: potency is the fitted concentration of half-maximal effect; % of control where 0% means no effect; nearly all actives have a fitted effect of over 50% in size
DT40 TDP1 no CPT: qHTS for Inhibitors of human tyrosyl-DNA phosphodiesterase 1 (TDP1): qHTS in cells in absence of CPT; DT40 Tdp1-/- hTDP1 cells, no CPT, ATP luminescence, 48 h; Potency, µM (highest dose often 46.2 µM), for the others: top-dose activity change, negative = growth inhibition, actives largely listed as inhibitors; 420,000 tested, 15% active; AID 686978, 2013; note: potency is the fitted concentration of half-maximal effect; % is set by controls: 0 for no effect and ±100 for the full control effect; nearly all actives have a fitted effect of over 55% in size
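Chicken DT40 Tdp1-/- cells complemented with human TDP1, screened without camptothecin (DMSO vehicle only), 400 cells/well. Compounds pin-transferred, cells incubated at 37 °C for at least 48 hr. Growth read as ATP-dependent luminescence (CellTiter-Glo, 30 min at RT).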
DT40 TDP1 CPT: growth inhibition of DT40 Tdp1-/-;hTDP1 cells with camptothecin (screen for TDP1 inhibitors) | chicken DT40 Tdp1-/-;hTDP1 cells + 20 nM CPT, ATP luminescence, 48 h | Potency, µM (doses to about 46.2 µM), for the others: at the top dose activity change, negative = growth inhibition, hits mostly inhibitors | 420,000 tested, 12% active | AID 686979; note: potency is the fitted concentration of half-maximal effect; % is set by controls: 0 for no effect and ±100 for the full control effect; nearly all actives have a fitted effect of over 55% in size
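Chicken DT40 Tdp1-/- cells stably complemented with human TDP1 were seeded at 400 cells/well in medium containing 20 nM camptothecin, exposed to pin-transferred compounds, and grown at 37 °C for at least 48 hr. Viability was read as ATP luminescence.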
BCR signal inh: chronic active BCR signaling inhibition. 340,000 tested, 0.05% active. Potency, µM (doses to about 46.1 µM), for the others: top-dose activity change, negative = inhibition, most hits filed as inhibitors. ABC-DLBCL IkBa-CBG/CBR reporter, luminescence ratio, 4 h; active = well fitted inhibition curve with a large enough effect in the signal ratio, with a control signal flat, not every such curve was filed as active; inconclusive = small, poorly fitted or top-dose-only effect, or effect the other way, or a change in a side signal; the % refers to the signal ratio;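 note: potency is the fitted concentration of half-maximal effect; plate controls were basal doxycycline-induced cells for no effect and cells given 10 µM MG132 for full effect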
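TMD8 human ABC-DLBCL cells with doxycycline-inducible IκBα–green luciferase fusion and unfused red luciferase, in 0.5% FBS medium; compounds up to 46 uM, 4 h at 37C. Green/red luminescence ratio, filter-overlap corrected, fitted to concentration-response curves.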
An asterisk follows results filed as active; ? = inconclusive; · = not tested or not shown. Most compounds without a hit are left out; they make up all but 19% or so of the library. Unless noted, calls come from the whole dose curve; as a rule, active = well fitted curve in the direction sought with a large enough effect; inconclusive = small, poorly fitted or top-dose-only effect, or another doubt; inactive = no such curve, though single readings can be large; an effect the other way counts as inactive or inconclusive.

SMILES	SW480 rereplic	IL1B secr inh	MCF10A rereplic	DT40 TDP1 no CPT	DT40 TDP1 CPT	BCR signal inh
CCCCCCCCCC(=O)O[C@H]1CC[C@H]2[C@@H]3CCC4=CC(=O)CC[C@]4(C)[C@H]3CC[C@]12C	-5.6%	·	?	-0.5%	4.1%	·
COc1cccc(CNCCc2ccc3c(c2)OCO3)c1OC	27.7%	-14.8	5.2%	?	-35.1%	-9.4%
COC(=O)/C(C)=C\CC12OC(C)(C)C3CC(C=C4C(=O)c5c(OC)c6c(c(CC=C(C)C)c5OC431)OC(C)(CCC=C(C)C)C=C6)C2=O (configuration not stated)	·	·	·	3.66µM*	4.61µM*	·
CNCCC(Oc1ccc(C(F)(F)F)cc1)c1ccccc1 (configuration not stated)	?	?	-4.7%	25.9µM*	?	?
COc1ccc(/C=C2\SC(=S)N(C(C)C(=O)NC3C=CS(=O)(=O)C3)C2=O)cc1 (configuration not stated)	?	-61.1*	?	-9.0%	?	?
C/C(=C\c1ccc(N(C)C)cc1)[N+](=O)[O-]	5.8µM*	-106.6*	2.59µM*	4.11µM*	4.11µM*	?
CN1CC(C(=O)c2cccc(C(F)(F)F)c2)C(c2ccc(Cl)cc2)C1 (configuration not stated)	12.3%	-82.5*	17.6%	?	23.1µM*	-0.2%
COc1cc(OC)cc(C(=O)Nc2ccc(N3CCN(C(=O)c4cccs4)CC3)cc2)c1	?	-8.6	18.4µM*	5.17µM*	5.8µM*	?
CC1CC2(C)C(=CC1=O)CCC1C3CCC(C)(O)C3(C)CC3OC312 (configuration not stated)	-1.9%	-2.4	3.6%	?	?	·
O=C(c1c[nH]c(C(=O)C(Cl)(Cl)Cl)c1)c1ccccc1Cl	0.1%	-17.0	0.1%	?	?	·
COc1cccc(C(=O)N2CCC3(CC2)OCCO3)c1	-14.0%	-0.9	-1.1%	-5.3%	0.0%	-1.4%
CN1C(=O)C(=Cc2sc(=O)n(-c3ccccc3)c2N(C)C)C(=O)N(C)C1=O	28.2%	-97.4*	18.4µM*	?	16.4µM*	?
C#CCOC(C(=O)OCCN(C)C)(c1ccccc1)c1ccccc1	5.1%	·	7.2%	11.9µM*	21.1µM*	·
O=C(CCNC(=O)N1C[C@H]2C[C@@H](C1)c1cccc(=O)n1C2)Nc1ccc(F)cc1	-7.6%	20.5	-7.9%	2.7%	-14.9%	-7.3%
COC(=O)C(O)(c1ccc(NC(=S)NC(=O)c2ccccc2)cc1)C(F)(F)F (configuration not stated)	?	5.6	?	-17.3%	-17.9%	?
Cc1cccc(CN2C(=O)CN=C(c3ccccc3)c3cc(Cl)ccc32)c1	·	·	·	16.4µM*	?	-0.4%
c1ccc(N2CCC3(CCNCC3)CC2)cc1	·	·	·	18.4µM*	-101.6%	·
CC1(C)Cc2c(sc3nc4n(-c5ccccc5)c(=O)c(CCC(=O)O)nn4c(=O)c23)CO1	-2.6%	13.2	11.3%	-29.5%	?	-0.2%
CC1=C2CCC3C4CCC(=O)[C@@]4(C)CCC3[C@]2(C)CCC1=O (some centres not stated)	·	·	·	-20.1%	-14.7%	·
CCOc1ccc(CC2NCCc3cc(OCC)c(OCC)cc32)cc1OCC (configuration not stated)	?	-18.6	?	4.11µM*	3.66µM*	?
COc1ccc2[nH]c(C)c(CCNCc3cn(C)c4ccccc34)c2c1	?	-86.2*	?	9.2µM*	11.6µM*	?
CCCCN1CCC(O)(c2ccccc2)C(C(=O)c2ccccc2)C1 (configuration not stated)	?	-10.6	?	2.91µM*	2.91µM*	5.6%
CN(C(=O)Cc1ccc(Cl)c(Cl)c1)C(CN1CCCC1)c1cccc(N=C=S)c1 (configuration not stated)	·	·	·	3.26µM*	5.17µM*	·
CC[C@H]1CN2CCC1C[C@@H]2[C@H](O)c1ccnc2ccc(OC)cc12 (some centres not stated)	-7.8%	-17.7	-3.2%	?	?	·
COc1ccc(CCNc2nccn(-c3ccc(C)c(C)c3)c2=O)cc1OC	·	·	·	13µM*	14.6µM*	·
SMILES	SW480 rereplic	IL1B secr inh	MCF10A rereplic	DT40 TDP1 no CPT	DT40 TDP1 CPT	BCR signal inh
c1ccc(-c2nc(N3CCOCC3)s[n+]2-c2ccccc2)cc1	-11.3%	0.0	16.4%	?	14.6µM*	0.3%
CC(C)(C)C(=O)N1Cc2cc(N3CCCCC3)ccc2-n2nncc2C1	·	-4.6	·	?	?	·
COc1ccc(C(=O)CN2CCOCC2)cc1	·	·	·	-4.6%	-21.2%	·
COc1ccc(C(CNC(=O)Cc2ccc(Cl)c(Cl)c2)N(C)C)cc1 (configuration not stated)	-1.1%	-50.9*	5.5%	?	?	-21.7%
Cc1ccc(CN2Cc3ccc(Br)cc3-n3nncc3C2)cc1	·	-2.2	·	?	?	·
O=C(CCS(=O)(=O)c1ccc(Cl)cc1)Nc1cccc(S(=O)(=O)N2CCCCCC2)c1	-7.5%	43.3	13.1%	?	?	·
COc1ccc(CCN)cc1	·	·	·	-19.8%	-18.7%	·
C[C@]12CCC3C(CC[C@H]4C[C@H](O)CC[C@]34C)[C@@H]1CC[C@@H]2C(=O)CO (some centres not stated)	·	·	·	-29.6%	-24.4%	·
Fc1ccccc1CCNCc1cccc2ccccc12	-1.8%	-21.0	?	?	?	?
CC(C)N1CCN(Cc2c[nH]c3ccccc23)CC1CCO (configuration not stated)	24.6%	14.0	3.3%	-11.7%	?	-4.4%
CSc1ccc(CN2CCN(C(=O)COc3cccc(C)c3)CC2)cc1	-8.7%	?	-2.8%	20.6µM*	16.4µM*	-0.1%
CNCCc1ccccc1	·	·	·	·	·	-5.2%
NC(N)=N/N=C/c1ccc(N2CCOCC2)cc1	6.51µM*	49.8	?	4.61µM*	4.61µM*	?
CCOc1cc2c(cc1OCC)-n1cccc1C(c1ccc(OC(F)F)cc1)NC2 (configuration not stated)	2.8%	-25.9	-7.7%	18.4µM*	?	-16.0%
OCC1CN1C1CCCCC1 (configuration not stated)	-6.0%	-19.5	1.4%	?	?	·
CCOC(=O)c1ccc(NC(=O)c2cccn(Cc3ccccc3F)c2=O)cc1	·	·	·	20.6µM*	?	·

Screening data from PubChem BioAssay.
